Measured values published in the supplement of paper PMC10849652.
Of roughly 7,900 targets only a part is listed; those with a hit were picked by preference. About 0.6% of all pairs of compound and target were hits.

Legend:
Test in all cases: log2 fold change, soluble protein after heating vs DMSO (PISA); higher = thermal stabilisation; K562 cells, 10 uM, 30 min; active = over 0.2 and 3.5 SD of the protein, either way, in both replicates (recomputed)
[1] = compound: NC(=O)Nc1cc(-c2cccc(F)c2)sc1C(=O)N[C@H]1CCCNC1
In short: (§1)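 K562 cells (2×10^6 cells/mL) were treated with 10 μM compound for 30 min, and aliquots were heated for 3 min over 48°C-58°C. Pooled aliquots were extracted in PBS with 0.5% NP-40 at 4°C, and the supernatant after 21,000xg for 90 min was measured by TMTpro 16plex LC-MS/MS with channel sums equalised. Reported thermal stability, relative to control samples and from duplicates, is a log2 fold change.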

[2] = compound: NC(=O)c1cnc(N[C@@H]2CCCC[C@@H]2N)nc1Nc1cccc(-n2nccn2)c1
In short: as §1

[3] = compound: NC1(c2ccc(-c3nc4ccn5c(=O)[nH]nc5c4cc3-c3ccccc3)cc2)CCC1
In short: as §1

[4] = compound: NCC(=O)Nc1ccc(-n2nc(C(F)(F)F)cc2-c2ccc3c(ccc4ccccc43)c2)cc1
In short: as §1

[5] = compound: Nc1ccccc1NC(=O)c1ccc(CNC(=O)OCc2cccnc2)cc1 [entinostat]
In short: as §1

[6] = compound: O=C(CCCCCCC(=O)Nc1ccccc1)NO [vorinostat]
In short: as §1

[7] = compound: O=C(CCCCCCNC(=O)c1cnc(N(c2ccccc2)c2ccccc2Cl)nc1)NO [citarinostat]
In short: as §1

[8] = compound: O=C(O)c1ccc2c(c1)nc(Nc1cccc(Cl)c1)c1ccncc12 [silmitasertib]
In short: as §1

[9] = compound: O=C1NC(=O)C(c2cnc3ccccn23)=C1c1cn2c3c(cc(F)cc13)CN(C(=O)N1CCCCC1)CC2
In short: as §1

[10] = compound: c1cc(OCCN2CCCCC2)cc(-c2n[nH]c3ccc(-c4nnc[nH]4)cc23)c1
In short: as §1

[11] = compound: c1cn2cc(-c3ccc4cn[nH]c4c3)nc(Nc3ccc(N4CCOCC4)cc3)c2n1 [entospletinib]
In short: as §1

Measured: log2 fold change

AKR1C3 (UniProt P42330)
UniProt P42330, sequence (P42330 whole entry, looked up): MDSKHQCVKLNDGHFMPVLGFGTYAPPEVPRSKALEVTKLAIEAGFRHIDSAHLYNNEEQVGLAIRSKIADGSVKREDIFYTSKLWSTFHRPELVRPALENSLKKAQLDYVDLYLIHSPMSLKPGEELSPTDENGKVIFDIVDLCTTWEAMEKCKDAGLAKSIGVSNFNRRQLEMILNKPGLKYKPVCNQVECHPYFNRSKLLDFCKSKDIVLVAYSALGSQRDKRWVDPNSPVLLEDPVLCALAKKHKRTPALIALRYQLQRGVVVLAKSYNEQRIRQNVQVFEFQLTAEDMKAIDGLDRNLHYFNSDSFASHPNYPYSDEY
inactive: [1] 0.119 | [2] 0.064 | [3] 0.235 | [4] -0.032 | [5] 0.106 | [6] -0.058 | [7] 0.049 | [8] 0.126 | [9] 0.211 | [10] 0.154 | [11] -0.011

ATF7 isoform 6 (UniProt P17544)
inactive: [1] -0.113 | [2] 0.138 | [3] -0.123 | [4] 0.268 | [5] -0.045 | [8] 0.067 | [9] -0.044

ALG3 (UniProt Q92685)
inactive: [1] -0.039 | [2] -0.037 | [3] -0.006 | [4] 0.045 | [5] 0.172 | [6] -0.046 | [7] -0.051 | [8] 0.034 | [9] -0.055 | [10] -0.027 | [11] 0.049

AAMP (UniProt Q13685)
UniProt Q13685, sequence (Q13685 whole entry, looked up): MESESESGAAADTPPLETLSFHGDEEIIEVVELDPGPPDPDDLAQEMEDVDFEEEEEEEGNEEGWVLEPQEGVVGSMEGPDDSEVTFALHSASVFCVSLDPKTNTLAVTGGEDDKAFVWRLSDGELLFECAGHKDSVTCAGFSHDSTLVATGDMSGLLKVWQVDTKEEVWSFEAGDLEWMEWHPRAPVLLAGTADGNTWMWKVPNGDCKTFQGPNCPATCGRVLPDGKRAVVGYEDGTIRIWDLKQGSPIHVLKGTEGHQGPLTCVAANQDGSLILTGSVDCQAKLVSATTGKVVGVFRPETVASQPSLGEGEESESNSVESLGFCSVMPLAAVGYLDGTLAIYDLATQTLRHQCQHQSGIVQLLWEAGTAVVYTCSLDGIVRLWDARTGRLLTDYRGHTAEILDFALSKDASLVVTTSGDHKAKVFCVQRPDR
inactive: [1] -0.006 | [2] -0.05 | [3] -0.005 | [4] -0.018 | [5] -0.055 | [6] 0.015 | [7] -0.026 | [8] 0.061 | [9] 0.059 | [10] -0.013 | [11] 0.063

APOBEC3G (UniProt Q9HC16)
inactive: [1] 0.046 | [2] 0.149 | [3] 0.061 | [4] -0.027 | [5] 0.026 | [7] 0.125 | [8] 0.116 | [9] 0.202 | [10] -0.013 | [11] 0.126

APPL1 (UniProt Q9UKG1)
inactive: [1] -0.032 | [2] -0.012 | [3] -0.023 | [4] -0.043 | [5] -0.053 | [6] 0.009 | [7] 0.04 | [8] 0.022 | [9] -0.046 | [10] 0.07 | [11] 0.027

ATP7B (UniProt P35670)
inactive: [1] -0.051 | [2] -0.139 | [3] -0.111 | [4] -0.15 | [5] -0.003 | [6] 0.035 | [7] 0.005 | [8] 0.036 | [9] -0.036 | [10] -0.023 | [11] 0.012

ATP9B (UniProt O43861)
active: [1] -0.58
inactive: [2] -0.028 | [3] 0.052 | [4] -0.029 | [5] -0.24 | [6] -0.044 | [7] 0.135 | [8] 0.071 | [9] 0.029 | [10] -0.048 | [11] -0.134

APOH (UniProt P02749)
inactive: [1] -0.094 | [2] -0.109 | [3] -0.414 | [4] 0.065 | [5] 0.06 | [6] 0.354 | [7] -0.149 | [8] 0.565 | [10] 0.006 | [11] 0.206

ARHGAP4 isoform 2 (UniProt P98171)
inactive: [1] 0.197 | [2] -0.079 | [3] 0.021 | [4] -0.036 | [5] 0.081 | [7] 0.047 | [8] -0.043 | [10] -0.097 | [11] 0.003

ATP12A isoform 2 (UniProt P54707)
UniProt P54707, sequence (P54707 whole entry, looked up): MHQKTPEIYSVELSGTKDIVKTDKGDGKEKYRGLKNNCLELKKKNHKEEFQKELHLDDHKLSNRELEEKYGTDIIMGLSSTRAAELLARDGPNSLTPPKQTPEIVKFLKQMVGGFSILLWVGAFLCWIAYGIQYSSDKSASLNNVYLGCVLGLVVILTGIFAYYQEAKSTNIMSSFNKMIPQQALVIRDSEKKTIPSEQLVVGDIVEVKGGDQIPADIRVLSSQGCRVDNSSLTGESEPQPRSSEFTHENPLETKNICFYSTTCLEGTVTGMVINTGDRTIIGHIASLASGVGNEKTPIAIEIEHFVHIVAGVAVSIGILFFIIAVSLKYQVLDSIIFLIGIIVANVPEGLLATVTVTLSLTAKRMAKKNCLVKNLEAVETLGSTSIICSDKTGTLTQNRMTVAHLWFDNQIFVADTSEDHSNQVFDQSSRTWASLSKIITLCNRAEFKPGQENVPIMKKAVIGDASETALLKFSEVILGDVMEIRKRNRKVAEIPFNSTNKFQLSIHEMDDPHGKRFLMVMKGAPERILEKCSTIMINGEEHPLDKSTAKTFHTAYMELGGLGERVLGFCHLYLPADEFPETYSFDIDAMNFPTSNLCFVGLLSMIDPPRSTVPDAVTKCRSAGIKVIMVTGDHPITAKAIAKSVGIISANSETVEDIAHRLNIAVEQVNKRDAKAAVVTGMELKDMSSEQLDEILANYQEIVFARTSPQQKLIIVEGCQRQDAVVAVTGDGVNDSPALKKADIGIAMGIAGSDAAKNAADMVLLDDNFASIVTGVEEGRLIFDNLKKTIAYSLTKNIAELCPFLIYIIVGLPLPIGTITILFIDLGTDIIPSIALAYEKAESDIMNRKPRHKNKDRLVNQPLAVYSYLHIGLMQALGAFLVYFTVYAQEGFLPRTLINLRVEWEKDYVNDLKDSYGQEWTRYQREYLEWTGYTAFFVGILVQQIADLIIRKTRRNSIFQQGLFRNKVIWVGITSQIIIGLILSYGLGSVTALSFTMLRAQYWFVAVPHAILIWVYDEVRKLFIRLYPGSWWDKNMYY
inactive: [1] -0.115 | [2] 0.049 | [3] 0.075 | [4] 0.003 | [5] -0.072 | [6] -0.035 | [7] -0.033 | [8] -0.033 | [9] -0.032 | [10] -0.037 | [11] -0.003

ACBD6 (UniProt Q9BR61)
UniProt Q9BR61, sequence (Q9BR61 whole entry, looked up): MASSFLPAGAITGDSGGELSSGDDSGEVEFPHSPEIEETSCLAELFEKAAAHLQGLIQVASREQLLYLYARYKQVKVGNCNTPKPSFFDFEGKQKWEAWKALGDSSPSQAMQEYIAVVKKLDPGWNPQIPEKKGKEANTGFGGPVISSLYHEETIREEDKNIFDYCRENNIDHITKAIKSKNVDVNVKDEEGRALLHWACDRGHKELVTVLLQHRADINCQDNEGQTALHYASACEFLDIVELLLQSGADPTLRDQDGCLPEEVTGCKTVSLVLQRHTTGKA
inactive: [1] -0.089 | [2] -0.077 | [3] -0.006 | [4] 0.001 | [5] -0.048 | [6] 0.086 | [7] 0.084 | [8] 0.134 | [9] 0.022 | [10] 0.271 | [11] 0.035

BOP1 (UniProt Q14137)
inactive: [1] 0.002 | [2] -0.027 | [3] 0.04 | [4] -0.018 | [5] -0.004 | [6] 0.107 | [7] 0.035 | [8] 0.038 | [10] -0.073 | [11] -0.063
active: [9] -0.351

BZW2 (UniProt Q9Y6E2)
inactive: [1] 0.019 | [2] -0.055 | [3] -0.225 | [4] -0.066 | [5] 0.047 | [6] -0.003 | [7] 0.044 | [8] -0.001 | [9] -0.044 | [10] -0.069 | [11] 0.002

ATP5ME (UniProt P56385)
UniProt P56385, sequence (P56385 whole entry, looked up): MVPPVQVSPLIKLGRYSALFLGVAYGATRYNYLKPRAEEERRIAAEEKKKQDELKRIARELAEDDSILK
inactive: [1] 0.003 | [2] -0.007 | [3] 0.057 | [4] -0.04 | [5] 0.026 | [6] -0.027 | [7] -0.007 | [8] -0.008 | [9] -0.037 | [10] -0.039 | [11] 0.027

ARL2BP (UniProt Q9Y2Y0)
inactive: [1] -0.056 | [2] -0.108 | [3] -0.129 | [4] -0.088 | [5] -0.057 | [6] 0.132 | [7] 0.006 | [8] -0.02 | [9] 0.108 | [10] 0.046 | [11] -0.06

AFG1L (UniProt Q8WV93)
UniProt Q8WV93, sequence (Q8WV93 whole entry, looked up): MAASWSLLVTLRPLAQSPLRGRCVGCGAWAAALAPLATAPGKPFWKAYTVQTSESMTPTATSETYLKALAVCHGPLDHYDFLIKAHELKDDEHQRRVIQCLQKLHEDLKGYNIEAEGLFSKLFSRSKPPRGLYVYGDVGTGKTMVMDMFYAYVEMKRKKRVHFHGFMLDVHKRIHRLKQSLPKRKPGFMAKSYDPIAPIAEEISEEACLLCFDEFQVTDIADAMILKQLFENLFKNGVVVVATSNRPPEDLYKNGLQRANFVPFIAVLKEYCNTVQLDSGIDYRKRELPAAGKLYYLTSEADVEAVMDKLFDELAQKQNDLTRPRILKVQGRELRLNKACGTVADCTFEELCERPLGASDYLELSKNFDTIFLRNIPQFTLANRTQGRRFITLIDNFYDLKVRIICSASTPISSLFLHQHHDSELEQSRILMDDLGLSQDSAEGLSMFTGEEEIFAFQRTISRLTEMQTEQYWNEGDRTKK
inactive: [1] -0.021 | [2] 0.008 | [3] 0.019 | [4] -0.178 | [5] 0.095 | [7] -0.004 | [8] 0.009 | [9] -0.009 | [10] -0.057 | [11] -0.029

BDH2 (UniProt Q9BUT1)
UniProt Q9BUT1, sequence (Q9BUT1 whole entry, looked up): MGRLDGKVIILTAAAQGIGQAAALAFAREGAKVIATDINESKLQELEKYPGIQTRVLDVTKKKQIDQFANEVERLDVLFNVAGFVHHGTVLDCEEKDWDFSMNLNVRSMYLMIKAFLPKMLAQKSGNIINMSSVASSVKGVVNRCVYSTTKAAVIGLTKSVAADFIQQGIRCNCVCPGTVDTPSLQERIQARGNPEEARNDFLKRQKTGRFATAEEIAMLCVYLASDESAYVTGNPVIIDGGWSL
inactive: [1] -0.091 | [2] -0.086 | [3] -0.042 | [4] 0.009 | [5] 0.025 | [6] -0.03 | [8] 0.076

ANK2 (UniProt Q01484)
inactive: [1] -0.146 | [2] -0.196 | [3] -0.183 | [4] -0.16 | [5] 0.001 | [6] 0.134 | [7] -0.104 | [8] -0.004 | [10] -0.019 | [11] 0.016

BCCIP isoform 2 (UniProt Q9P287)
UniProt Q9P287, sequence (Q9P287 whole entry, looked up): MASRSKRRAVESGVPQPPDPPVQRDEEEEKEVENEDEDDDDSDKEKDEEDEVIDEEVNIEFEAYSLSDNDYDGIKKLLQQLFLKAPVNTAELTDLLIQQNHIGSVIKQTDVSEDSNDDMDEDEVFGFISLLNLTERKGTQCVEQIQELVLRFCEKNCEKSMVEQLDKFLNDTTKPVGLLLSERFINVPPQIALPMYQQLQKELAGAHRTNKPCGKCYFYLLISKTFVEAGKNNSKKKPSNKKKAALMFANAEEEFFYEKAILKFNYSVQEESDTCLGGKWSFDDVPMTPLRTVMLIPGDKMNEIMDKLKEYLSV
inactive: [1] 0 | [2] -0.001 | [3] -0.096 | [4] -0.011 | [5] 0.027 | [6] 0.033 | [7] 0.021 | [8] 0.096 | [9] -0.029 | [10] -0.031 | [11] 0.008

ACSL5 isoform 3 (UniProt Q9ULC5)
UniProt Q9ULC5, sequence (Q9ULC5 whole entry, looked up): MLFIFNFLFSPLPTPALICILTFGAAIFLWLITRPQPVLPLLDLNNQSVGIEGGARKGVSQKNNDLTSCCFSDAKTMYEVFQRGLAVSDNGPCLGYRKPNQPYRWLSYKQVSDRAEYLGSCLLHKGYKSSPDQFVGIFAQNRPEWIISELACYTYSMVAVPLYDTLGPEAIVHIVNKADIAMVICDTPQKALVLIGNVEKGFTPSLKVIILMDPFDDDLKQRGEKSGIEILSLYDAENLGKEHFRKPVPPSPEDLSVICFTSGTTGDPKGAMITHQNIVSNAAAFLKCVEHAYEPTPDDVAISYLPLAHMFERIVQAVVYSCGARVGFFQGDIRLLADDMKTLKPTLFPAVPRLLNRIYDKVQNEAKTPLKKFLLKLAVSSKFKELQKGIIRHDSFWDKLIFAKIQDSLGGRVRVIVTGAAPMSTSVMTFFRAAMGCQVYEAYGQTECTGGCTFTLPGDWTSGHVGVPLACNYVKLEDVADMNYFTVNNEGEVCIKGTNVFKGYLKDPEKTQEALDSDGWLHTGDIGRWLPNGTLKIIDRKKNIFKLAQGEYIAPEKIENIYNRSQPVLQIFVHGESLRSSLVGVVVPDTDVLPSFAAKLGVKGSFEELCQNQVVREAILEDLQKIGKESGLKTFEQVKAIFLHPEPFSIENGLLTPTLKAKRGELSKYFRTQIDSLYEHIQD
inactive: [1] -0.007 | [2] -0.066 | [3] -0.042 | [4] -0.184 | [5] 0.081 | [6] 0.005 | [7] -0.035 | [8] 0.002 | [9] -0.103 | [10] -0.052 | [11] -0.021

APH1A (UniProt Q96BI3)
UniProt Q96BI3, sequence (Q96BI3 whole entry, looked up): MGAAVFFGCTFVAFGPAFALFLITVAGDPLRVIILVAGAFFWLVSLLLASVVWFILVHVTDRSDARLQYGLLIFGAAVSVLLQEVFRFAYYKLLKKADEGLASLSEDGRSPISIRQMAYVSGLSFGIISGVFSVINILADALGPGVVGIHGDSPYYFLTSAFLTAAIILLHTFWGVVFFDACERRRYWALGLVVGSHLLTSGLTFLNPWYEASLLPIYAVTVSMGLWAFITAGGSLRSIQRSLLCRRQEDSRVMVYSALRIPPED
active: [4] 0.303
inactive: [1] -0.048 | [2] -0.201 | [3] -0.075 | [5] 0.014 | [6] -0.024 | [7] 0.055 | [8] 0.006 | [10] 0.085 | [11] -0.084

ASNS (UniProt P08243)
inactive: [1] -0.033 | [2] -0.018 | [3] -0.019 | [4] 0.008 | [5] -0.007 | [6] 0.018 | [7] 0.013 | [8] -0.044 | [9] -0.021 | [10] -0.026 | [11] 0.004

AP2M1 (UniProt C9JTK4)
inactive: [1] -0.07 | [2] -0.149 | [3] -0.111 | [4] -0.261 | [5] 0.043 | [7] -0.132 | [8] 0.116 | [9] -0.267 | [10] 0.024 | [11] 0.047

ADK (UniProt P55263)
inactive: [1] -0.071 | [2] 0.07 | [3] 0.12 | [4] -0.04 | [5] -0.087 | [6] -0.044 | [7] -0.02 | [8] 0.011 | [9] 0.232 | [10] 0.158 | [11] 0.082

ARF4 (UniProt P18085)
inactive: [1] -0.011 | [2] 0.025 | [3] -0.082 | [4] -0.06 | [5] -0.002 | [6] -0.024 | [7] 0.041 | [8] -0.017 | [9] -0.069 | [10] -0.004 | [11] -0.088

ATF1 (UniProt P18846)
inactive: [1] 0.038 | [2] 0.096 | [3] 0.063 | [4] 0.127 | [5] 0.066 | [6] -0.102 | [7] 0.144 | [8] -0.146 | [10] -0.091 | [11] -0.006
active: [9] 0.372

ALDH6A1 (UniProt Q02252)
UniProt Q02252, sequence (Q02252 whole entry, looked up): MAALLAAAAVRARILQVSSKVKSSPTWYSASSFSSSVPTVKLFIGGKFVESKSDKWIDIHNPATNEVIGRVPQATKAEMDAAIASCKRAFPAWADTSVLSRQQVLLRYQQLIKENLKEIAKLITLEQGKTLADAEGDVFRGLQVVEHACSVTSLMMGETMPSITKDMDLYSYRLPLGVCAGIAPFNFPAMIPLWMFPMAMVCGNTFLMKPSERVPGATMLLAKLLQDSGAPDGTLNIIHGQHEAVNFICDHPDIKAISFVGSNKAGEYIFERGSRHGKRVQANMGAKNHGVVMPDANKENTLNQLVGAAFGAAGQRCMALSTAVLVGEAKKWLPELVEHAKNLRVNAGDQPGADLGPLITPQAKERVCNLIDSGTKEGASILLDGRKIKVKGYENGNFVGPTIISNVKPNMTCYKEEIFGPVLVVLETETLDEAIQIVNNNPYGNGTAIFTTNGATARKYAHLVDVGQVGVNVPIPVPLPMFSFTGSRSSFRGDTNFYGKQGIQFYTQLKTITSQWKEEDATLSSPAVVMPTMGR
inactive: [1] -0.02 | [2] 0.034 | [3] -0.045 | [4] -0.116 | [5] -0.052 | [6] 0.021 | [7] 0.062 | [8] 0.048 | [9] -0.072 | [10] -0.043 | [11] -0.028

ATP23 (UniProt Q9Y6H3)
UniProt Q9Y6H3, sequence (Q9Y6H3 whole entry, looked up): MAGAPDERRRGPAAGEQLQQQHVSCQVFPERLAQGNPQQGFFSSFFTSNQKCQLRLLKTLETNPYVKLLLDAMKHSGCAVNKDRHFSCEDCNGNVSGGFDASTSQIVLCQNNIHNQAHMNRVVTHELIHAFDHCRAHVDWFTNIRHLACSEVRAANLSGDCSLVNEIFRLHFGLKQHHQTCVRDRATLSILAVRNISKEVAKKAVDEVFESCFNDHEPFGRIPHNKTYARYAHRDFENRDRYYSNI
inactive: [1] 0.014 | [2] 0.06 | [3] 0.002 | [4] -0.057 | [5] -0.012 | [6] 0.044 | [7] -0.012 | [8] -0.027 | [9] 0.02 | [10] -0.045 | [11] 0.077

ADAMTS5 (UniProt Q9UNA0)
inactive: [1] 0.026 | [2] -0.065 | [3] 0.074 | [4] -0.071 | [5] -0.08 | [6] 0.056 | [7] 0.074 | [8] -0.064 | [10] 0.051 | [11] -0.145
